Test results from PubChem BioAssay AID1259251 (The Scripps Research Institute Molecular Screening Center, 2017).
The campaign covered roughly 30,000 compounds. About 580 (1.9%) were called active. The entries come from a sample that favours actives as a whole. Values without a mark were called inactive. Cut-off read from the data, not from the text of the source: active = inhibition above about 43%; inactive = the rest.

Target: Serine/threonine-protein kinase ULK1 (Homo sapiens) (UniProt O75385)
Sequence (O75385 whole entry, looked up): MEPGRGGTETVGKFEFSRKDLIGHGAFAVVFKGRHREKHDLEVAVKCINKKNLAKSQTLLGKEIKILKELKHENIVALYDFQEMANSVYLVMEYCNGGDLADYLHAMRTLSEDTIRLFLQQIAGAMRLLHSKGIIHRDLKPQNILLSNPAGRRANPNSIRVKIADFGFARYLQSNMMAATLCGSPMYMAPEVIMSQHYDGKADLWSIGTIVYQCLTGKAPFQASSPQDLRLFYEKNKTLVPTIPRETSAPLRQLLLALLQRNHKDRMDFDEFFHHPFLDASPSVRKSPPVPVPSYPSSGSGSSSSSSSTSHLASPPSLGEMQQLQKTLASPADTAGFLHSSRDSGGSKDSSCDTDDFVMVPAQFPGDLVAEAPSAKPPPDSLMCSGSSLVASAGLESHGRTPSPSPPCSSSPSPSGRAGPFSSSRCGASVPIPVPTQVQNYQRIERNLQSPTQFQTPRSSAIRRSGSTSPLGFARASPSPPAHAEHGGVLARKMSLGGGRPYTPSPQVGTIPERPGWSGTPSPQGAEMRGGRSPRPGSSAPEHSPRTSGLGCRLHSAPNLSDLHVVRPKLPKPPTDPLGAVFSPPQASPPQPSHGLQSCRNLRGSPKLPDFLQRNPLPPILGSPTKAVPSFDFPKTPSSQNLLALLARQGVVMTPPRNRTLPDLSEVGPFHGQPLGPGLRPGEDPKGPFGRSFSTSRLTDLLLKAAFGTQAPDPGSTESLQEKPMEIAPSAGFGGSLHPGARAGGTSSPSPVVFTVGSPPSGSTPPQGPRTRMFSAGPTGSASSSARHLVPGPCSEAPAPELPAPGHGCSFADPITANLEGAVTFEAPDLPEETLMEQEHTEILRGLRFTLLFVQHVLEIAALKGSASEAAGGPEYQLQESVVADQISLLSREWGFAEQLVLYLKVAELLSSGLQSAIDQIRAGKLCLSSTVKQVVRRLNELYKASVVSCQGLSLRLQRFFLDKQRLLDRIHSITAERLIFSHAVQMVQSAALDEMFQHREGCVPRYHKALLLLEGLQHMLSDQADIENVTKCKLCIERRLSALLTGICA
Test: inhibition of human autophagy kinase ULK1 – biochemical, AlphaScreen, primary screen (AID 1259251);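 note: 0% = median of compound wells and 100% = no enzyme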
Settings: AlphaScreen Atg13 phosphorylation by ULK1, luminescence; at 5.96 µM; stronger effect = higher value

Row | SMILES | inhibition
1 | COc1ccc(-c2nc(NCCN3CCOCC3)c3ncn(-c4ccccc4)c3n2)cn1 | -16.5%
2 | CCCNC(=O)Cc1cn(-c2ccc(Nc3ccc(-n4ccnc4)cc3)nn2)c2ccccc12 | 0.04%
3 | CC(C)N(CCNC(=O)Cc1cn(-c2ccc(Nc3ccc(N4CCOCC4)cc3)nn2)c2ccccc12)C(C)C | 5.92%
4 | Oc1c(Cl)cc(Cl)c(Cl)c1Cc1c(O)c(Cl)cc(Cl)c1Cl | 75.9% (active)
5 | O=C(NCc1nc2ccccc2[nH]1)c1cccc(Nc2ncccn2)n1 | 10.3%
6 | COc1cccc(CN(CC2CC2)C(=O)Nc2ccc(-c3cn[nH]c3)cc2OC)c1 | -27.8%
7 | CN(C)c1cc(F)cc(-c2ccnc(Nc3ccc(-n4cnc(N5CCOCC5)n4)cc3)n2)c1 | -12.3%
8 | CNC(=O)c1ccccc1Nc1cc(NC(=O)C(F)(F)c2ccccc2)ncc1C(F)(F)F | 61.2% (active)
9 | O=C(NCc1cccc(Cl)c1)Nc1ccc(-c2cn[nH]c2)cc1 | 16%
10 | O=C(Nc1ccc2[nH]ncc2c1)c1ccnc(OC2CCN(Cc3ccccc3)CC2)c1 | -8.14%
11 | COc1cc(Nc2ccc(N3CCC(C(=O)NCc4nc5ccccc5[nH]4)CC3)nn2)cc(OC)c1OC | 7.51%
12 | CC(NC(=O)C(C(=O)c1ccccc1)n1ccccc1=O)c1ccccc1 (centres undefined) | 1.21%
13 | OCCNc1nc(Nc2ccc3ncccc3c2)nc2nc[nH]c12 | 62.7% (active)
14 | CC(C)c1nc2ccc(-c3cn[nH]c3)cc2c(=O)[nH]1 | 69% (active)
15 | O=C1CCCN1CCn1cnc2c(NCc3cccc(C(F)(F)F)c3)nc(Nc3nccc4ccccc34)nc21 | -5.58%
16 | CN(C)c1cccc(Nc2cc(C(=O)NC3CC3)c3ccccc3n2)c1 | 4.11%
17 | CNC(=O)c1ccccc1Nc1nc(Nc2ccc(-n3cnc(-c4ccc(C)nc4)n3)cc2)ncc1Cl | 8.9%
18 | Cc1ncn(-c2ccc(Nc3ncc(-c4cnn(C)c4)c(-c4cnn(C)c4)n3)cc2)n1 | -7.3%
19 | O=C(NCCc1ccc(O)cc1)c1csc(Nc2cnccn2)n1 | 12.4%
20 | c1ccc(-c2ncn[nH]2)c(Nc2ccnc(Nc3ccc(N4CCOCC4)cc3)c2)c1 | 24.2%
21 | Cc1noc(C)c1-c1nc(N)c2ncn(-c3ccccc3)c2n1 | 29.2%
22 | COc1cc2nc(Nc3ccccc3)nc(NCc3cccc(C(F)(F)F)c3)c2cc1OC | -26.9%
23 | O=C(Nc1nc2c(s1)CN(Cc1ccccc1)CC2)c1cc(Cl)ccc1Cl | -4.96%
24 | CC(C)NC(=O)c1cccc(Nc2nccc(-c3ccc4nc(C5CC5)nc(N5CCCC5)c4c3)n2)c1 | -33.9%
25 | COc1cc(Nc2nc(NCc3cccc(C(F)(F)F)c3)c3ncn(C4CCCCC4)c3n2)cc(OC)c1OC | -5.25%
26 | CC(C)n1cnc2c(NCCO)nc(Nc3ccc(C(F)(F)F)cc3)nc21 | -7.45%
27 | c1ccc(CN2CCC(Nc3nc(Nc4ccc(N5CCOCC5)cc4)c4ncn(C5CCCCC5)c4n3)CC2)cc1 | 50.8% (active)

Row | SMILES | inhibition
28 | Nc1nc(NCc2ccccc2)cc(NCc2cccnc2)n1 | -4.44%
29 | N#Cc1cccc(-c2ccnc(Nc3ccc(N4CCOCC4)cc3)n2)c1 | 7.92%
30 | COc1ccc(Cl)cc1NC(=O)COc1cccc2c1OC(C)(C)C2 | -8.02%
31 | COC(=O)c1ccc(Cn2c(-c3nnc(CC(C)C)o3)cc3ccccc32)o1 | -10%
32 | Cc1cnc(CNc2cc(-c3ccccc3F)nc(C)n2)nc1 | 3.69%
33 | O=C(Nc1ccc2[nH]ncc2c1)[C@@H]1C[C@H](O)CN1C(=O)Cc1ccc(Br)cc1 | 5.62%
34 | CC(C)n1cnc2c(NC3CCN(Cc4ccccc4)CC3)nc(Nc3ccc(N4CCOCC4)cc3)nc21 | 11.3%
35 | O=C(CNS(=O)(=O)c1ccc(Cl)cc1)OCC(=O)c1ccccc1 | 14.9%
36 | CNC(=O)c1ccccc1Nc1cc(NC(=O)Cc2ccc(F)c(F)c2)ncc1C(F)(F)F | 32.8%
37 | O=C(c1ccc(Nc2nccc(-c3ccc4c(=O)[nH]c(C5CC5)nc4c3)n2)cc1)N1CCCC1 | 62.9% (active)
38 | c1cc(Nc2nc(Nc3ccc(N4CCOCC4)cc3)c3ncn(-c4ccsc4)c3n2)ccn1 | 19.3%
39 | N#Cc1cccc(C[C@H](N)c2nc3ccc(-c4ccncc4)cc3[nH]2)c1 | 7.99%
40 | c1ccc(CN2CCC(Nc3nc(NCc4ccc5c(c4)OCO5)nc4c3ncn4C3CCCCC3)CC2)cc1 | 1.3%
41 | COc1cccc(CN(CCN(C)C)C(=O)c2c3ccc(-c4cn[nH]c4)cc3nn2CC2CC2)c1 | -4.47%
42 | O=C(NCCCN1CCCC1=O)c1cnc(-c2ccccc2)s1 | 0.58%
43 | COc1cc2nc(-c3cccc(N)c3)nc(NCCN3CCOCC3)c2cc1OC | -4.6%
44 | CC(=O)Nc1ccc(NC(=O)c2ccc(-c3ccc(C(N)=O)cc3)s2)cc1 | -5.71%
45 | CC(C)n1cnc2c(NCc3cccnc3)nc(Nc3ccc(N4CCOCC4)cc3)nc21 | 1.97%
46 | CC(C)n1cnc2c(Nc3ccc(N4CCOCC4)cc3)nc(Nc3ccncc3)nc21 | 55.3% (active)
47 | O=C1CCCN1CCCNc1nc(-c2ccccc2)nc2nc[nH]c12 | 9.26%
48 | O=C(NC1CCN(Cc2ccccc2)CC1)c1cc(Cl)nc2ccccc12 | 2.89%
49 | Cc1ccc(-c2ncn(-c3ccc(Nc4nccc(-c5cc(C#N)cc(N6CCCC(O)C6)c5)n4)cc3)n2)cn1 (centres undefined) | 0.75%
50 | c1cnc2ccc(Nc3nc4ncnc(NCc5nc6ccccc6[nH]5)c4[nH]3)cc2c1 | 15.5%
51 | CCN(CC)C(=O)C1CCCN(c2nc(NCCOc3ccccc3)c3ncn(C(C)C)c3n2)C1 (centres undefined) | 4.04%
52 | Cc1cc(NCc2ccccc2)nc(N2CCN(Cc3ccc4c(c3)OCO4)CC2)n1 | -4.09%
53 | c1ccc(CN2CCC(Nc3nc(NCCOc4ccccc4)c4[nH]cnc4n3)CC2)cc1 | -28%
54 | OCC1CCCN1c1nc(NC2CCN(Cc3ccccc3)CC2)c2ncn(Cc3ccc(C(F)(F)F)cc3)c2n1 (centres undefined) | -14.8%
